Experimental data: PubChem BioAssay (NCATS)
Inconclusive results are not listed. A number with no mark means an inactive call. Calls of active or inactive are those of the source. The call rests on the fitted dose curve; in most records, active means well fitted inhibition curve with a large enough effect; inconclusive means small, poorly fitted or top-dose-only effect; inactive means flat fitted curve, though single readings scatter.

tested on: DIV17; assay: qHTS profiling for inhibitors of Plasmodium falciparum proliferation (AID 504749); further: nearly all actives have a fitted effect of over 60% in size;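 on activity, negative = inhibition: 0% = DMSO vehicle and full inhibition = artemisinin control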; conditions: P. falciparum in erythrocytes, SYBR Green DNA, 72 h; series mostly up to 28.7 µM; activity, negative = inhibition: at the top concentration
Outline: (§1)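 Fluorescence of SYBR Green-bound parasite DNA, read at 485/535 nm, served as the growth measure. Infected erythrocytes were cultured with compound 72 h; artemisinin (0.29 uM) and DMSO wells defined the normalization range.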
Potency means the concentration at half of the fitted maximal effect.

Row | SMILES | activity, negative = inhibition | Potency
1 | CC1(C)O[C@H]2C[C@@H]3[C@H]4CCC5=CC(=O)C=C[C@]5(C)[C@@]4(F)[C@@H](O)C[C@]3(C)[C@]2(C(=O)CO)O1 | -24.1% | –
2 | COc1ccc(Cc2nccc3cc(OC)c(OC)cc23)cc1OC | -19% [at 12.8 µM] | –
3 | CC(=O)c1ccc(S(=O)(=O)NC(=O)NC2CCCCC2)cc1 | -5.92% | –
4 | CC1=C(/C=C/C(C)=C/C=C/C(C)=C/C(=O)Nc2ccc(O)cc2)C(C)(C)CCC1 | – | 16.9 µM (active)
5 | CC(=O)N[C@@H](CS)C(=O)O | -8.16% | –
6 | Cc1cnc(C(=O)O)c[n+]1[O-] | -2.81% | –
7 | O=C1NC(=O)C(c2ccccc2)(c2ccccc2)N1 | -2.96% | –
8 | CN(C)CCC(c1ccccc1)c1ccccn1 (configuration not stated) | – | 9.53 µM (active)
9 | O=C1NCC2(CCN(CCc3ccccc3)CC2)O1 | -5.96% | –
10 | NC(N)=Nc1nc(CSCC/C(N)=N/S(N)(=O)=O)cs1 | 0.0667% | –
11 | CCCCCN(C)CCC(O)(P(=O)(O)O)P(=O)(O)O | 1.03% | –
12 | NCCS | -6.13% | –
13 | COc1ccccc1N1CCN(CCCNc2cc(=O)n(C)c(=O)n2C)CC1 | – | inactive
14 | O=C(NCCN1CCOCC1)c1ccc(Cl)cc1 | -13.3% | –
15 | C[C@@H](O)[C@H]1C(=O)N2C(C(=O)O)=C(S[C@@H]3CN[C@H](C(=O)N(C)C)C3)[C@H](C)[C@H]12 | 1.63% | –
16 | CC(=O)CCCCn1c(=O)c2c(ncn2C)n(C)c1=O | 5.41% [at 12.8 µM] | –
17 | O=C(O)c1cc(-c2ccccc2)nc2ccccc12 | 2.93% | –
18 | O=C(O)Cc1cccc2ccccc12 | 0.205% | –
19 | CCN(CC)C(=O)c1ccc(O)c(OC)c1 | – | inactive
20 | CCCNC(=O)NS(=O)(=O)c1ccc(Cl)cc1 | -6.94% | –
21 | CCN1CCC[C@H]1CNC(=O)c1cc(S(N)(=O)=O)ccc1OC | 1.41% | –
22 | C[N+](C)(C)CCCCCC[N+](C)(C)C | 4.75% | –
23 | CCN(CC)CCNC(=O)c1ccc(N)cc1 | 3.53% | –
24 | O=C(O)c1c(Cl)c(Cl)c(Cl)c(Cl)c1-c1c2cc(I)c(=O)c(I)c-2oc2c(I)c(O)c(I)cc12 | -1.53% | –
25 | COCCCCC(=NOCCN)c1ccc(C(F)(F)F)cc1 | – | 6.75 µM (active)
26 | CCOC(=O)O[C@]1(C(=O)OCCl)CC[C@@H]2[C@H]3CCC4=CC(=O)C=C[C@]4(C)[C@@H]3[C@@H](O)C[C@@]21C | -8.07% | –
27 | CCN(CC)CCOC(=O)c1ccc(N)cc1 | 6.52% [at 12.8 µM] | –

tested on: DIV30; assay: as above; conditions: P. falciparum in erythrocytes, SYBR Green DNA, 72 h; series mostly up to 28.7 µM; activity, negative = inhibition: at the top concentration
Outline: as §1

Row | SMILES | activity, negative = inhibition | outcome
28 | COc1ccc(Cc2nccc3cc(OC)c(OC)cc23)cc1OC | -0.819% [at 12.8 µM] | –
29 | CC(=O)c1ccc(S(=O)(=O)NC(=O)NC2CCCCC2)cc1 | 0.231% | –
30 | CC(=O)N[C@@H](CS)C(=O)O | 1.36% | –
31 | Cc1cnc(C(=O)O)c[n+]1[O-] | -1.83% | –
32 | O=C1NC(=O)C(c2ccccc2)(c2ccccc2)N1 | 2.9% | –
33 | O=C1NCC2(CCN(CCc3ccccc3)CC2)O1 | 0.262% | –
34 | NC(N)=Nc1nc(CSCC/C(N)=N/S(N)(=O)=O)cs1 | -6.24% | –
35 | CCCCCN(C)CCC(O)(P(=O)(O)O)P(=O)(O)O | 5.81% | –
36 | NCCS | -0.0761% | –
37 | COc1ccccc1N1CCN(CCCNc2cc(=O)n(C)c(=O)n2C)CC1 | – | inactive
38 | O=C(NCCN1CCOCC1)c1ccc(Cl)cc1 | -7.24% | –
39 | C[C@@H](O)[C@H]1C(=O)N2C(C(=O)O)=C(S[C@@H]3CN[C@H](C(=O)N(C)C)C3)[C@H](C)[C@H]12 | 0.419% | –
40 | CC(=O)CCCCn1c(=O)c2c(ncn2C)n(C)c1=O | -0.422% [at 12.8 µM] | –
41 | O=C(O)c1cc(-c2ccccc2)nc2ccccc12 | -0.32% | –
42 | O=C(O)Cc1cccc2ccccc12 | 0.239% | –
43 | CCN(CC)C(=O)c1ccc(O)c(OC)c1 | – | inactive
44 | O=C1Nc2ccc(Cl)cc2C(C#CC2CC2)(C(F)(F)F)O1 (configuration not stated) | -20.1% | –
45 | CCCNC(=O)NS(=O)(=O)c1ccc(Cl)cc1 | -1.81% | –
46 | CCN1CCC[C@H]1CNC(=O)c1cc(S(N)(=O)=O)ccc1OC | 1.96% | –
47 | C[N+](C)(C)CCCCCC[N+](C)(C)C | -0.467% | –
48 | O=c1[nH]cnc2c1ncn2[C@H]1CC[C@@H](CO)O1 | -0.95% | –
49 | CCN(CC)CCNC(=O)c1ccc(N)cc1 | -16% | –
50 | O=C(O)c1c(Cl)c(Cl)c(Cl)c(Cl)c1-c1c2cc(I)c(=O)c(I)c-2oc2c(I)c(O)c(I)cc12 | -12.3% | –
51 | CCN(CC)CCOC(=O)c1ccc(N)cc1 | 3.73% [at 12.8 µM] | –

tested on: Dd2; assay: as above; conditions: P. falciparum in erythrocytes, SYBR Green DNA, 72 h; series mostly up to 28.7 µM; activity, negative = inhibition: at the top concentration
Outline: as §1

Row | SMILES | activity, negative = inhibition | Potency
52 | CC1(C)O[C@H]2C[C@@H]3[C@H]4CCC5=CC(=O)C=C[C@]5(C)[C@@]4(F)[C@@H](O)C[C@]3(C)[C@]2(C(=O)CO)O1 | -9.02% | –
53 | COc1ccc(Cc2nccc3cc(OC)c(OC)cc23)cc1OC | -7.34% [at 12.8 µM] | –
54 | CC(=O)c1ccc(S(=O)(=O)NC(=O)NC2CCCCC2)cc1 | -8.24% | –
55 | CC1=C(/C=C/C(C)=C/C=C/C(C)=C/C(=O)Nc2ccc(O)cc2)C(C)(C)CCC1 | – | 11.2 µM (active)
56 | CC(=O)N[C@@H](CS)C(=O)O | 3.24% | –
57 | Cc1cnc(C(=O)O)c[n+]1[O-] | 2.43% | –
58 | O=C1NC(=O)C(c2ccccc2)(c2ccccc2)N1 | -0.118% | –
59 | CN(C)CCC(c1ccccc1)c1ccccn1 (configuration not stated) | 3.57% | –
60 | O=C1NCC2(CCN(CCc3ccccc3)CC2)O1 | -9.61% | –
61 | CC(=O)O[C@]1(C(C)=O)CC[C@H]2[C@@H]3C=C(Cl)C4=CC(=O)[C@@H]5C[C@@H]5[C@]4(C)[C@H]3CC[C@@]21C | -22.3% | –
62 | NC(N)=Nc1nc(CSCC/C(N)=N/S(N)(=O)=O)cs1 | 0.635% | –
63 | CCCCCN(C)CCC(O)(P(=O)(O)O)P(=O)(O)O | -7.19% | –
64 | NCCS | -13.7% | –
65 | COc1ccccc1N1CCN(CCCNc2cc(=O)n(C)c(=O)n2C)CC1 | – | inactive
66 | O=C(NCCN1CCOCC1)c1ccc(Cl)cc1 | -8.81% | –
67 | C[C@@H](O)[C@H]1C(=O)N2C(C(=O)O)=C(S[C@@H]3CN[C@H](C(=O)N(C)C)C3)[C@H](C)[C@H]12 | 0.73% | –

Row | SMILES | activity, negative = inhibition | Potency
68 | CC(=O)CCCCn1c(=O)c2c(ncn2C)n(C)c1=O | 6.24% [at 12.8 µM] | –
69 | O=C(O)c1cc(-c2ccccc2)nc2ccccc12 | -3.23% | –
70 | O=C(O)Cc1cccc2ccccc12 | 9.16% | –
71 | CCN(CC)C(=O)c1ccc(O)c(OC)c1 | – | inactive
72 | CCCCC1C(=O)N(c2ccccc2)N(c2ccccc2)C1=O | -13% | –
73 | O=C1Nc2ccc(Cl)cc2C(C#CC2CC2)(C(F)(F)F)O1 (configuration not stated) | -5.19% | –
74 | CCCNC(=O)NS(=O)(=O)c1ccc(Cl)cc1 | -0.761% | –
75 | CCN1CCC[C@H]1CNC(=O)c1cc(S(N)(=O)=O)ccc1OC | 11.3% | –
76 | C[N+](C)(C)CCCCCC[N+](C)(C)C | 7.86% | –
77 | O=c1[nH]cnc2c1ncn2[C@H]1CC[C@@H](CO)O1 | 3.23% | –
78 | CCN(CC)CCNC(=O)c1ccc(N)cc1 | 2.58% | –
79 | O=C(O)c1c(Cl)c(Cl)c(Cl)c(Cl)c1-c1c2cc(I)c(=O)c(I)c-2oc2c(I)c(O)c(I)cc12 | 3.08% | –
80 | CCOC(=O)O[C@]1(C(=O)OCCl)CC[C@@H]2[C@H]3CCC4=CC(=O)C=C[C@]4(C)[C@@H]3[C@@H](O)C[C@@]21C | -8.53% | –
81 | Clc1ccc(Cn2c(CN3CCCC3)nc3ccccc32)cc1 | -25.1% [at 12.8 µM] | –
82 | CCN(CC)CCOC(=O)c1ccc(N)cc1 | 13.8% [at 12.8 µM] | –
